Inconclusive results are not listed. Activity calls are given as the source filed them. Calls come from the whole dose curve; as a rule, active = well fitted activation curve with a large enough effect in the signal ratio, with a control signal flat; inconclusive = small, poorly fitted or top-dose-only effect, or a change in a side signal; inactive = flat fitted curve, though single readings scatter; the % refers to the signal ratio.
biological target: Thyrotropin receptor (Homo sapiens) (UniProt P16473); experiment: Secondary Concentration-Response Assay for Agonists of the Thyroid Stimulating Hormone Receptor: HTRF Activity Detection; conditions: HEK293-TSHR cells, cAMP HTRF ratio, 30 min; series mostly up to 91.7 µM; activation: at the top concentration; for activation: % of control where 0% means no effect
Sequence (P16473 whole entry, looked up): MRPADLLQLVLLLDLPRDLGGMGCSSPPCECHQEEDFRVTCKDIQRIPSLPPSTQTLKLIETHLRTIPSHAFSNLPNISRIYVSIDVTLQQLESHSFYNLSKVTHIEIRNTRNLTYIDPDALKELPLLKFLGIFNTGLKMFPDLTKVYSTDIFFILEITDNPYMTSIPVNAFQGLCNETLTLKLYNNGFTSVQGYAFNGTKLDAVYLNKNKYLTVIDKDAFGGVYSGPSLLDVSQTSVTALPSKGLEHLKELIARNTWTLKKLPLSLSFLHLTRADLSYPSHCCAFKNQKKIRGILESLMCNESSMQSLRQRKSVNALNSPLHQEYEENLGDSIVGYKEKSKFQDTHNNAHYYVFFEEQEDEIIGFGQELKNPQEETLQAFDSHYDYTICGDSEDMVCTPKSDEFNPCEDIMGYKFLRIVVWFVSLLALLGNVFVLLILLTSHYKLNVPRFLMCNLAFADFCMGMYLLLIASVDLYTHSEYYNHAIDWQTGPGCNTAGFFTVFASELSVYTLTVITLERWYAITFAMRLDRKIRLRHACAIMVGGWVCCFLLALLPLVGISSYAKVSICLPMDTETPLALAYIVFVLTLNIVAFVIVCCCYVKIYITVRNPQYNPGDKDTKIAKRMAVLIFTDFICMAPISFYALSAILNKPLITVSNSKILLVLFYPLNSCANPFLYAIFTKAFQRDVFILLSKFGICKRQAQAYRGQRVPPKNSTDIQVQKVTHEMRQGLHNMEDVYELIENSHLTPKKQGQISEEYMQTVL
Summary of the method: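 cAMP accumulation was detected by antibody-based HTRF, excitation 330 nm, emissions 615 and 660 nm. Compounds acted for 30 min at room temperature on stably TSHR-transfected HEK 293 cells, with phosphodiesterase inhibitor RO 20-1724 (100 uM) in the medium.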
Potency is the fitted concentration of half-maximal effect.

activation, inactive:
CCOc1ccc(N(CC(=O)NCc2cccs2)S(=O)(=O)c2c(C)noc2C)cc1 -0.0859% [at 0.00035 µM]
COc1ccc(C2Nc3ccccc3C(=O)N2c2ccc(C)cc2)cc1Cn1nc(C)c([N+](=O)[O-])c1C (stereo not given) 1.41%
COC(=O)C1=C(C)NC(=O)NC1c1cn(-c2ccccc2)nc1-c1cccs1 (stereo not given) -0.246% [at 0.00035 µM]
COc1ccc(C2Nc3ccccc3C(=O)N2c2ccccc2)cc1CSc1ccccn1 (stereo not given) 0.586%
COc1ccc(C2Nc3ccccc3C(=O)N2Cc2ccccc2Cl)cc1COc1ccc(NC(C)=O)cc1 (stereo not given) 10.2%
CC1(C)CC2CC(C)(CN2S(=O)(=O)c2ccc(N)cc2)C1 (stereo not given) -0.162% [at 0.00035 µM]
COc1ccc(-c2ccc(-c3noc(C)n3)c(OC)n2)cc1 -0.214% [at 0.00035 µM]
CCOC(=O)c1ccccc1OCc1cc(C2Nc3ccccc3C(=O)N2c2cccc3ccccc23)ccc1OC (stereo not given) 0.946%
CCOC(=O)COc1c(OC)cc(Cl)cc1C1Nc2ccccc2C(=O)N1c1ccc(F)cc1 (stereo not given) 0.758%
COc1ccc(C2Nc3ccccc3C(=O)N2c2ccc(C)cc2)cc1COc1ccccn1 (stereo not given) 2%
CCOc1cc(C2Nc3ccccc3C(=O)N2c2ccccc2)c(Br)cc1OCC(=O)O (stereo not given) 1.1%
COc1ccc(C2Nc3ccccc3C(=O)N2Cc2ccccc2)cc1COc1ccc(NC(=O)c2ccccc2)cc1 (stereo not given) 8.86%
COc1ccc(C2Nc3ccccc3C(=O)N2Cc2ccc(C(C)(C)C)cc2)cc1COc1ccc(NC(C)=O)cc1 (stereo not given) 12.7%
COc1ccc(C2Nc3ccccc3C(=O)N2c2cccc3ccccc23)cc1COc1c(C)cccc1C (stereo not given) 1.6%
COc1cccc(-c2nc(SC)nc3sc(C(=O)NC(C)(C)C)c(N)c23)c1 28.5%
COc1ccc(N2C(=O)c3ccccc3NC23C(=O)N(C)c2ccccc23)cc1 (stereo not given) 0.828%
O=C(CSc1nc2scc(-c3ccco3)c2c(=O)n1-c1ccccc1)N1CCOCC1 -0.79% [at 0.00035 µM]
COc1cc(C2Nc3ccccc3C(=O)N2c2ccccc2OC)ccc1O (stereo not given) 1.38%
COc1ccc(-c2nc3cccc(OC)c3c(=O)n2Cc2ccccc2)cc1COc1ccc(NC(C)=O)cc1 28.9%
COc1ccc(C2Nc3ccccc3C(=O)N2CC(C)(C)C)cc1COc1ccc(NC(C)=O)cc1 (stereo not given) 19.3%
CC(NC(=O)COC(=O)c1ccco1)C12CC3CC(CC(C3)C1)C2 (stereo not given) 0.512%
COc1ccc(N(C)S(=O)(=O)c2cccc(C(=O)NC3=NCCS3)c2)cc1 1.29% [at 0.00035 µM]
COc1ccc(C2Nc3ccccc3C(=O)N2Cc2ccccc2)cc1COc1ccc(F)cc1 (stereo not given) 16.4%
Cc1ccc(C2Nc3ccccc3C(=O)N2Cc2ccco2)cc1 (stereo not given) 0.603%
CCN(CC)CCN1C(=O)c2ccccc2NC1c1ccc(N(C)C)cc1 (stereo not given) 1.45%
COc1ccc(CN(Cc2ccccc2)S(=O)(=O)c2ccccc2)cc1COc1ccc(NC(C)=O)cc1 12.9%
O=C(c1ccc(Br)o1)N(Cc1ccccc1)c1ccccn1 0.801% [at 0.00035 µM]
Cc1occc1-c1nnc(SCC(=O)NCc2ccco2)n1CC(C)C 0.131% [at 0.00035 µM]
O=C1c2ccccc2NC(c2cc(Br)c3c(c2)OCO3)N1Cc1ccco1 (stereo not given) 12.2%

Potency, active:
O=C(COC(=O)C12CC3CC(CC(Br)(C3)C1)C2)NCc1ccco1 10 µM
COc1ccc(CN2C(=O)c3ccccc3NC2c2ccc(OC)c(COc3ccc(NC(C)=O)cc3)c2)cc1 (stereo not given) 3.16 µM
COc1ccc(CN(Cc2ccccc2)C(=O)c2ccco2)cc1COc1ccc(NC(C)=O)cc1 15.8 µM
COc1ccc(C2Nc3ccccc3C(=O)N2Cc2cccnc2)cc1COc1ccc(NC(C)=O)cc1 (stereo not given) 35.5 µM
COc1ccc(CN(Cc2ccccc2)C(=O)C2CC2)cc1COc1ccc(NC(C)=O)cc1 15.8 µM
COc1cccc(CN2C(=O)c3ccccc3NC2c2ccc(OC)c(COc3ccc(NC(C)=O)cc3)c2)c1 (stereo not given) 6.31 µM

Source: PubChem BioAssay AID933 (National Center for Advancing Translational Sciences (NCATS), 2007)
